Source: PubChem
CHT block – inhibitors of human choline transporter CHT. 310,000 tested, 0.86% active. AID 488975, 2010. High affinity choline transporter 1 (Homo sapiens), Q9GZV3. CHT-expressing cells, membrane potential dye, choline response; active compounds read low. B-score at 10 µM;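 active = B-score over 3 SD under the library average, and starting fluorescence ratio not unusually high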;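 note: choline stimulus applied at its EC90 after an EC20 pre-addition; B-score computed on integrated fluorescence ratio after choline addition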
Target sequence (Q9GZV3 whole entry, looked up): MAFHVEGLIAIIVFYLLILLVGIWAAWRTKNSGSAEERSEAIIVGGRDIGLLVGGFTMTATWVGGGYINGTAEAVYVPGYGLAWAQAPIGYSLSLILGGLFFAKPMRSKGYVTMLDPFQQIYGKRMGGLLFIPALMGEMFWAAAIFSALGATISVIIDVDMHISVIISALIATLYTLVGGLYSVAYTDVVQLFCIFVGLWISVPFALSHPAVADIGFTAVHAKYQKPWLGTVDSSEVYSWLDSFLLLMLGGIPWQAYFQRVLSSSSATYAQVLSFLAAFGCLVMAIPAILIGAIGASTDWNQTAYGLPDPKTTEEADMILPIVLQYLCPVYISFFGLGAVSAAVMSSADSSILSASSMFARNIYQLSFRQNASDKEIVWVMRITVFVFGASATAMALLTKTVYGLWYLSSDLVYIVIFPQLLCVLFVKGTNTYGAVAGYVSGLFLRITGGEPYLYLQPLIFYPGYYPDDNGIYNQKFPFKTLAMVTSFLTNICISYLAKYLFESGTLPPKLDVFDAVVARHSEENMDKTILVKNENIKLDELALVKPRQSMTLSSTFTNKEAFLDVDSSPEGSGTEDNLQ
PREPL inh – PREPL enzyme inhibitors, primary screen, biochemical, fluorescence polarization; Prolyl endopeptidase-like (Homo sapiens), Q4J6C6; recombinant PREPL, fluorescence polarization activity-based probe; inhibition, % at 5.96 µM; 320,000 tested, 0.68% active; in the data active = inhibition above about 43%;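 note: 0% = enzyme with DMSO and 100% = wells lacking enzyme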
ALR inh – inhibitors of human ALR sulfhydryl oxidase, primary screen, biochemical, H2O2 detection, HRP-luminol luminescence, single point; purified ALR, DTT oxidation; FAD-linked sulfhydryl oxidase ALR (Homo sapiens), P55789; inhibition, % (test concentration not listed); AID 485317, 2010; 290,000 tested, 3.8% active;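 active = mean replicate inhibition above about 79%, with every replicate also reaching it, limit read from the data; inconclusive = only one of the two criteria met; inactive = mean below limit and not every replicate reaching it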
AI-2 QS modul – Vibrio harveyi AI-2 quorum sensing modulators, primary screen, JMH597 strain, luminescence/OD600 ratio; Vibrio harveyi JMH597 AI-2 luminescence/OD600 ratio, 9 h; active compounds read low; strain lacks LuxN and CqsS sensors; 0 = neutral-control median; activity change, % at 7.5 µM; 300,000 tested, 0.4% active; AID 2094, 2009; in the data active = activity change below about -75%, passing the limit was not always enough; inconclusive = no clear call, values can overlap the other calls;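 note: luminescence divided by OD600 gain over 9 h not by final OD600 alone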
CHT allo act – CHT positive allosteric modulators, primary screen, cell-based, membrane potential dye, choline EC20. High affinity choline transporter 1 (Homo sapiens), Q9GZV3. AID 488977, 2010. 310,000 tested, 0.49% active. CHT-expressing cells; active compounds read high; LV-AA mutant CHT in HEK293 cells. B-score at 10 µM;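 active = initial fluorescence not abnormally high and integrated response B-score, plate-corrected, over 3 SD above library mean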
JMH597 growth – Vibrio harveyi growth inhibition, confirmation, counter-screen for AI-2 quorum sensing project, JMH597 strain, OD600 absorbance; growth inhibition, % at 7.5 µM; shares compounds with AI-2 QS modul; 750 tested, 1% active; 9 h; lacks LuxN and CqsS sensors; AID 2726, 2010;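 active = every replicate shows growth inhibition above 50%; inconclusive = at least half, but not all, replicates pass that cutoff; inactive = fewer than half of replicates pass it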
BB721 lum counter – luminescence inhibition in constitutive-on V. harveyi, confirmation, counter-screen for LuxS inhibitor project, strain BB721, luminescence readout; shares compounds with AI-2 QS modul; Vibrio harveyi BB721 luminescence, 9 h; inhibition, % at 7.5 µM; AID 2727, 2010; 750 tested, 95% active;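 active = inhibition above about 80% in every replicate, not just on average, limit read from the data; inconclusive = at least half of replicates past the limit, but not all; inactive = fewer than half of replicates past the limit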
BB721 growth – growth inhibition of V. harveyi BB721, confirmation, cytotoxicity control for AI-2 quorum sensing inhibitors, strain BB721, absorbance OD600. shares compounds with AI-2 QS modul. Vibrio harveyi BB721 growth, 9 h. growth inhibition, % at 7.5 µM. 750 tested, 3% active. AID 2728, 2010;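 active = every replicate shows growth inhibition above 50%; inconclusive = at least half but not all replicates above 50% inhibition; inactive = under half of replicates above 50% inhibition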
JMH597 AI-2 mod – Vibrio harveyi AI-2 signaling luminescence modulation – JMH597 strain, confirmation. inhibition, % at 7.5 µM. 750 tested, 97% active. AID 2736, 2010. shares compounds with AI-2 QS modul. Vibrio harveyi JMH597 AI-2 quorum sensing luminescence, 9 h; luxN and CqsS knockout, AI-2 only;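 active = every replicate shows more than 75% inhibition of signal versus neutral control wells; inconclusive = half to three quarters of replicates exceed 75% inhibition; inactive = fewer than half of replicates exceed 75% inhibition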
* hit, by the source's call; i = inactive; ? = inconclusive; . = no result given. Sampled rows, rich in hits. Any-hit rate of the full collection: about 5%.

SMILES	CHT block	PREPL inh	ALR inh	AI-2 QS modul	CHT allo act	JMH597 growth	BB721 lum counter	BB721 growth	JMH597 AI-2 mod
O=C(O)c1ccccc1C(=O)c1ccc(Cl)cc1	i	10.9	-1.0	3.3	i	.	.	.	.
O=C(NC1CCN(Cc2ccccc2Cl)CC1)c1ccccc1	i	-6.0	-5.5	10.0	i	.	.	.	.
Cc1cccc(OCC(=O)Nc2ccc(S(=O)(=O)N3CCCC3)cc2)c1	i	-14.4	-3.4	-97.3*	i	9.5	99.5*	-3.5	99.7*
CSc1ccc(CNC(=O)CCn2ccc3cc(S(=O)(=O)N4CCCC4)ccc32)cc1	i	-4.8	-5.5	26.4	i	.	.	.	.
CCCCCOC(=O)C1=C(C)NC(=O)NC1c1ccc(OC)cc1 (centres undefined)	i	-11.5	.	4.3	i	.	.	.	.
Cc1ccc(O)c(NC(=O)CCC2CCCCC2)c1	i	13.8	-4.0	-83.7*	i	17.2	93.2*	16.8	95.3*
O=C(Nc1cc(-c2ccccc2)[nH]n1)c1ccccc1	i	4.2	11.4	-79.3*	i	14.4	87.6*	-19.1	93.0*
O=C1CCN(Cc2ccccc2)S(=O)(=O)c2c(F)cc(F)cc21	.	-5.8	0.5	.	.	.	.	.	.
CCCn1c(=S)[nH]c2cc(C(=O)N3CCc4ccccc43)ccc2c1=O	i	-6.7	-3.1	?	i	-4.3	84.8*	-10.5	88.7*
O=C(NNC(=S)Nc1ccccc1)c1cccs1	i	1.9	30.9	10.8	i	.	.	.	.
O=C(COc1ccc(Br)cc1)Nc1ccc(S(=O)(=O)Nc2ccccn2)cc1	i	-18.1	.	-86.7*	i	11.6	94.3*	-21.4	98.3*
CN(C)S(=O)(=O)c1cccc(NC(=O)CN2C(=O)NC3(CCc4ccccc4C3)C2=O)c1 (centres undefined)	i	3.2	-4.7	25.0	i	.	.	.	.
O=C(Cc1ccc(Br)cc1)Nc1cccc(Cl)c1	i	0.1	-0.8	-81.6*	i	-20.4	87.6*	7.4	87.8*
COc1ccc(CNC(=O)/C=C/c2ccccc2[N+](=O)[O-])cc1	i	1.5	-1.0	-80.1*	i	14.3	95.0*	2.9	96.4*
Cc1ccccc1-c1nc2cc(N)ccc2o1	i	8.9	-71.8	16.5	i	.	.	.	.
O=C(Nc1cc(-c2ccccc2)[nH]n1)c1ccccc1F	i	12.0	49.3	-86.0*	i	12.2	92.3*	-3.0	94.0*
Cc1ccc(O)c(-c2[nH]ncc2C(=O)c2ccc(Br)cc2)c1	i	-42.3	21.9	-10.5	i	.	.	.	.
CC(Sc1ccccc1)C(=O)NNC(=O)c1csc(N2CCOCC2)n1 (centres undefined)	i	2.8	0.4	6.0	i	.	.	.	.
COc1ccccc1CNC(=O)COc1ccc(S(=O)(=O)N2CCCC2)cc1	i	0.8	-8.0	?	i	19.1	85.0*	8.5	92.8*
CCc1nn(CC(=O)Nc2ccc(Br)c(C)c2)c(=N)s1	i	-1.0	98.6*	-95.0*	i	28.7	98.8*	5.7	99.3*
N#Cc1cc([N+](=O)[O-])ccc1Oc1cccc(/C=N/NC(=O)c2cccc(Cl)c2)c1	i	4.4	-2.5	35.7	i	.	.	.	.
CN(C)S(=O)(=O)c1ccc(NC(=O)COC(=O)c2ccccn2)cc1	i	4.4	-12.7	-86.9*	i	-10.1	96.5*	5.1	97.4*
O=C(/C=C/c1ccccc1)Nn1cnc2ccccc2c1=O	i	11.0	1.1	-88.0*	i	18.7	98.2*	-1.2	99.0*
COC(=O)C1CCCCN1C(=O)c1cc(COc2cccc3cnccc23)on1 (centres undefined)	i	12.4	-22.5	-90.6*	i	8.4	91.9*	25.0	95.2*
Cc1cnc(C(=O)OCC(=O)Nc2cc(Cl)ccc2C#N)cn1	.	5.4	0.2	.	.	.	.	.	.
SMILES	CHT block	PREPL inh	ALR inh	AI-2 QS modul	CHT allo act	JMH597 growth	BB721 lum counter	BB721 growth	JMH597 AI-2 mod
COc1ccc(CNC(=O)CN2C(=O)COc3ccc(S(=O)(=O)N4CCCCC4)cc32)cc1	i	3.6	.	29.5	i	.	.	.	.
CSCCC1NC(=O)N(CC(=O)Nc2ccc(-c3ccccc3)cc2)C1=O (centres undefined)	i	2.1	7.0	-82.7*	i	-21.7	85.1*	-5.3	90.8*
NC(=O)CCCn1c(C(=O)c2ccc(Cl)cc2)c2ccc(C(F)(F)F)cc2[n+]1[O-]	i	5.2	-30.0	-4.9	i	.	.	.	.
CCC(C(=O)Nc1cccnc1Cl)c1ccccc1 (centres undefined)	i	-4.1	-13.5	6.9	i	.	.	.	.
O=C(CCl)Nc1ccc(N=Nc2ccccc2)cc1	.	.	.	-90.6*	.	73.5*	99.6*	102.7*	98.9*
CC(C)c1ccc(O)c(NC(=O)c2cncc(Br)c2)c1	i	-2.0	.	-94.3*	i	8.3	97.6*	31.8	98.3*
Cc1cccn2cc(CNC(=O)CC3CCCC3)nc12	i	16.8	-3.1	20.0	i	.	.	.	.
Cc1cc(C(=O)N2CCN(c3ncccc3C#N)CC2)no1	i	-0.1	-13.3	4.8	i	.	.	.	.
CCOc1ccccc1OCC(=O)Nc1ccc(S(=O)(=O)N(C)C)cc1	i	3.5	-1.8	-24.3	i	.	.	.	.
c1ccc(CSc2nnc(-c3cccnc3)o2)cc1	i	5.3	-1.8	-94.9*	i	-11.5	98.8*	-23.7	99.3*
